From PubChem BioAssay
An excerpt weighted towards active compounds, which were near 1.6% of everything screened.
PREPL inhibitor: PREPL enzyme inhibitors, primary screen, biochemical, fluorescence polarization; Prolyl endopeptidase-like (Homo sapiens), Q4J6C6; recombinant PREPL, fluorescence polarization activity-based probe; inhibition, % at 5.96 µM; hit rate 0.68% among 320,000; AID 2751, 2010; in the data active = inhibition above about 43%;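 note: 0% = enzyme with DMSO and 100% = wells lacking enzyme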
LYPLA1 counter: LYPLA1 inhibitors, primary screen, counter-screen for PME1 inhibitor project, biochemical, fluorescence polarization, FP-Rh probe ABPP. Acyl-protein thioesterase 1 (Homo sapiens), O75608. inhibition, % at 5.9 µM. recombinant LYPLA1. hit rate 0.16% among 320,000;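 active = inhibition above the mean of all tested compounds plus 3 SD, set per campaign, cut at about 14% in these data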;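 note: inhibitors block serine hydrolase probe labeling of LYPLA1 so polarization falls; 0% = enzyme with DMSO and 100% = wells lacking LYPLA1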
MEX-5 binding: MEX-5 zinc finger RNA-binding disruptors – biochemical, C. elegans, fluorescence polarization, MLPCN library, primary screen; Zinc finger protein mex-5 (Caenorhabditis elegans), Q9XUB2; activity score (negative = inhibition of binding), % at 10 µM; hit rate 0.38% among 300,000; AID 1832, 2009; MEX-5/FITC-TCR2 RNA binding; hits give low values;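 active = inhibition past about -25% in most replicates, and total fluorescence under double the plate's negative control median, limit read from the data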;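 note: 0% = DMSO and -100% = 5 µM competing unlabeled TCR2 RNA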
LYPLA2 counter: LYPLA2 inhibitors, primary screen, counter-screen for PME1 inhibitor project, biochemical, fluorescence polarization, FP-Rh probe ABPP; Acyl-protein thioesterase 2 (Homo sapiens), O95372; recombinant LYPLA2; inhibition, % at 5.9 µM; hit rate 0.38% among 320,000; AID 2177, 2009;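 active = inhibition above the screen-wide mean plus 3 SD, limit set per campaign, cut at about 26% in these data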;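 note: 0% = LYPLA2 with DMSO and 100% = wells lacking LYPLA2 enzyme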
Target sequence (O95372 whole entry, looked up): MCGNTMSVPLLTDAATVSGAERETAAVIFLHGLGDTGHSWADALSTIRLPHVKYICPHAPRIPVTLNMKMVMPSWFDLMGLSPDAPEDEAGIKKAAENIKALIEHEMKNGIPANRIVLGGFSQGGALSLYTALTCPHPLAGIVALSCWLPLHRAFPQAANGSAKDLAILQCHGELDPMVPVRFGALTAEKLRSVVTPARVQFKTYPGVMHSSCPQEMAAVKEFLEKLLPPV
PME-1 inh: PME-1 inhibitors via competitive probe labeling, primary screen, biochemical, fluorescence polarization, FP-Rh probe, HTS | recombinant PME-1 | inhibition, % at 5.9 µM | hit rate 0.53% among 320,000 | AID 2130, 2009;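 active = inhibition above the campaign mean of all compounds plus 3 SD, cut at about 26% in these data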;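 note: competitive labeling of PME-1 active site by serine hydrolase directed probe; 0% = PME-1 with DMSO and 100% = wells lacking PME-1 enzyme; inhibitors block probe labeling so polarization falls and inhibition rises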
Target sequence (Q9Y570 whole entry, looked up): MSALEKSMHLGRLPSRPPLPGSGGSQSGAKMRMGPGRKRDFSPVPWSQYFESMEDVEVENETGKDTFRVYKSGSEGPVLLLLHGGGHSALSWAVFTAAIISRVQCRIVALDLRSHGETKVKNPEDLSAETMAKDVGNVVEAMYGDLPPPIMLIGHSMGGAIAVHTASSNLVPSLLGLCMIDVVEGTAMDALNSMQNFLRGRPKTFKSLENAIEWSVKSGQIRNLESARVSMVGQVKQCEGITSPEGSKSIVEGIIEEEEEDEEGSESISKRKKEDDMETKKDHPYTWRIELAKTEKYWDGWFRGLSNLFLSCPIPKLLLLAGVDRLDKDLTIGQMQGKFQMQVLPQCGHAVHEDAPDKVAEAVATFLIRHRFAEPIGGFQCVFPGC
Fam108B inh: mouse Fam108B serine hydrolase inhibitors, primary screen, counter-screen for RBBP9 inhibitor project, biochemical, fluorescence polarization; hit rate 0.33% among 300,000; recombinant Fam108B, FP-Rh probe fluorescence polarization; inhibition, % at 9.51 µM;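 active = inhibition above the screen mean inhibition plus 3 SD, computed separately per campaign, cut at about 18% in these data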;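 note: inhibitors lower polarization as less probe binds the enzyme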
* hit, by the source's call; x = not tested or not shown.

SMILES | PREPL inhibitor | LYPLA1 counter | MEX-5 binding | LYPLA2 counter | PME-1 inh | Fam108B inh
CC(C)(C)[C@H]1COC(=O)[C@@H](Cc2ccc(F)cc2)CC/C=C/C[C@@H](CC(=O)N[C@@H](CO)Cc2ccccc2)C(=O)N1 | 31.7 | x | x | x | x | x
COc1ccc(N=Nc2nc(-c3ccccc3)c(-c3ccccc3)[nH]2)cc1 | 12.5 | -3.8 | -4.5 | -5.1 | 28.3* | 9.7
COc1ccc(-c2cn[nH]c2-c2ccc(OCC(=O)NN)cc2O)cc1OC | 26.1 | -4.2 | -45.6* | 1.0 | -2.1 | -2.7
COc1ccc(-n2nc3c(=O)[nH][nH]c3cc2=O)cc1 | 11.8 | 1.2 | -78.9* | 7.8 | 6.8 | 1.9
CCCCCC#CCN1CCN(C23CC4CC(CC(C4)C2)C3)CC1 | 14.2 | 0.3 | x | 0.2 | -2.3 | x
CCCCCNc1nc(-c2ccccc2)cs1 | 69.9* | -4.2 | 1.5 | -4.5 | 0.5 | 4.2
C(=N\Nc1nc(Nc2ccccc2)nc(N2CCOCC2)n1)/c1c[nH]c2ccccc12 | 33.7 | -6.2 | -0.3 | -8.9 | 26.0 | 15.1
Cn1c(=O)c(=O)n(C)c2cc(S(=O)(=O)NCc3ccc(Cl)cc3)ccc21 | 5.1 | 5.0 | 0.5 | 7.7 | -0.7 | -1.3
COc1ccccc1NS(=O)(=O)c1ccc(C(N)=O)cc1 | 9.4 | 0.1 | 0.8 | -7.4 | 7.5 | 1.5
CCOC(=O)N1CCN(C(=O)c2cc(COc3cccc(C(F)(F)F)c3)on2)CC1 | 17.3 | 1.0 | -2.9 | 3.6 | 4.3 | 5.2
Oc1[nH]c2ccccc2c1N=Nc1nc2ccccc2s1 | 6.8 | 2.9 | -3.4 | 7.7 | 29.4* | 5.3
CCOC(=O)c1ccc(CC(=O)c2ccc(O)cc2O)o1 | 9.2 | -6.5 | 1.2 | 4.6 | -10.0 | -2.1
COc1ccc(CNc2nc3nc(C)c(Cl)c(C)n3n2)cc1 | 7.6 | -1.8 | 3.4 | -3.9 | 4.2 | 2.4
Cc1nc2ccccn2c1-c1csc(NCc2ccco2)n1 | 15.3 | 0.7 | -1.3 | 4.6 | 14.9 | 4.4
CN1CCN(c2ccc(NC(=O)c3ccc(-c4ccc(Br)cc4)o3)cc2)CC1 | 34.5 | 0.9 | 0.8 | -3.4 | 29.6* | 16.2
O=[N+]([O-])c1cccc(/C=C/c2nc(C=Nc3ccccc3)c(O)o2)c1 | 25.7 | -0.3 | -42.6* | 2.2 | 4.4 | 2.5
Cc1cc(Nc2ccccc2)c2c([N+](=O)[O-])ccc(C)c2n1 | 3.7 | -2.2 | -0.4 | 6.7 | 4.4 | 4.2
NNC(=O)c1snnc1-c1ccccc1 | -15.6 | -1.3 | -1.0 | 2.9 | -1.6 | -1.0
Cc1ccc(N/N=C2\CS(=O)(=O)N(C)c3ccsc32)cc1 | 72.4* | -4.9 | -0.9 | 1.5 | 7.0 | 7.4
CCSc1ccccc1C(=O)NC1CCCCC1 | 12.2 | -2.8 | -0.2 | -4.6 | 2.5 | 7.2
CC(=O)c1cccc(NC(=O)N2CCCC2C(=O)Nc2cc(C)ccc2C)c1 (stereo not drawn) | 8.6 | -5.8 | 0.1 | -3.5 | -3.2 | 0.8
Cc1ccc(CCNC(=O)C2CCCN(S(=O)(=O)c3c(C)noc3/C=C/N(C)C)C2)cc1 (stereo not drawn) | 26.0 | -9.1 | x | -9.1 | -1.1 | -4.5
Cn1cnnc1SCc1ccc(C(=O)N=Nc2c(O)n(Cc3ccc(Cl)cc3)c3ccccc23)cc1 | 21.7 | 4.2 | 1.5 | 26.5* | 3.8 | -1.1
COc1cccc(-c2nc(NCc3ccccc3)c3ccccc3n2)c1O | 4.9 | -4.5 | 1.5 | 2.2 | -2.3 | 1.8
C[N+](C)(C)CCN1C(=O)CSC1=O | -1.6 | -1.7 | 1.6 | 2.8 | 1.7 | -2.4
SMILES | PREPL inhibitor | LYPLA1 counter | MEX-5 binding | LYPLA2 counter | PME-1 inh | Fam108B inh
CCOC(=O)CSc1nnc(CCCCCN2C(=O)c3cccc4cccc(c34)C2=O)o1 | 13.4 | -0.2 | 1.9 | 4.1 | -9.3 | 0.5
COc1ccc(C2=NN(S(C)(=O)=O)C(c3ccc4nccnc4c3)C2)cc1 (stereo not drawn) | -13.3 | 0.4 | -4.7 | -2.3 | 1.1 | -0.6
COc1ccc(/C=C2\CN(Cc3ccccc3)C/C(=C\c3ccc(OC)c(O)c3)C2=O)cc1O | 23.4 | -4.1 | -3.2 | 14.8 | 26.6* | 16.4
Fc1ccc(N=c2ssnc2Cl)c(F)c1 | -6.8 | 2.6 | -29.8* | -3.4 | -2.2 | 2.4
CC1=NN(c2ccccc2)C(=O)C1N=Nc1cccc(O)c1 (stereo not drawn) | 10.9 | 0.5 | 0.6 | 7.3 | 28.2* | 7.6
O=C1C([N+](=O)[O-])=C(O)c2cccc3cccc1c23 | x | x | -40.0* | x | x | x
COc1ccc(CCNC(=O)c2cc3c(=O)n4ccccc4nc3n(CCN3CCOCC3)c2=N)cc1 | 38.9 | 0.8 | -2.2 | -2.7 | 6.5 | -0.8
COCCCNc1nc2c(c(=O)n(Cc3ccc(F)cc3)c(=O)n2C)n1C | 6.5 | 2.0 | 1.7 | 6.3 | 5.4 | 0.5
O=C(NNC(=O)c1ccccc1[N+](=O)[O-])c1csc(N2CCOCC2)n1 | 0.8 | 4.0 | -41.8* | 2.2 | -3.0 | -2.9
Cc1ccc(N(C)S(=O)(=O)c2c(C)noc2/C=C/N(C)C)cc1 | 3.9 | 1.1 | -30.1* | -1.7 | -4.8 | -0.4
CC(=Nc1ccc(Br)cc1)c1sc2ccccc2c1O | 19.6 | -1.3 | -30.0* | 3.3 | 3.5 | 1.9
CC(=O)c1c(C)[nH]c(C(=O)OCc2nnc(-c3ccc([N+](=O)[O-])cc3)o2)c1C | 7.9 | x | x | x | x | x
O=c1c(/C=C(\O)c2ccccc2)nc2ccccc2n1-c1ccccc1 | 2.5 | -3.6 | -52.8* | -11.4 | 0.3 | -8.0
O=C(O)COn1c(-c2ccccc2)nc2ccc(Cl)cc21 | 7.5 | 1.1 | 2.8 | 2.6 | -0.6 | 1.9
CCOC(=O)N/N=C/c1cc(OC)c(O)c(OC)c1 | 4.1 | -4.1 | -0.1 | -2.5 | -0.5 | 3.5
O=C(Nc1cccc(O)c1)c1cccc(NC(=O)c2cccs2)c1 | -6.1 | -7.0 | 1.5 | -2.9 | -4.0 | 1.9
O=C1/C(=C/Nc2ccc3c(c2)OCO3)CCc2ccccc21 | 22.6 | 1.9 | -4.8 | 14.6 | 30.3* | 12.1
Cc1ccc2c(c1)OC(c1ccc3c(c1)OCCO3)CC2=O (stereo not drawn) | 0.0 | -6.6 | -1.8 | 7.7 | 0.7 | -0.5
CCN1C(=O)/C(=C2\SC(=S)N(NC(=O)c3ccccc3O)C2=O)c2ccccc21 | 6.8 | -6.0 | -39.6* | 3.0 | 4.2 | 1.2
CCOC(=O)Cc1nc2ccccc2n(CC#N)c1=O | 16.4 | -4.3 | -33.4* | 0.8 | 3.5 | -5.0
C=C(C)COc1ccc(-c2[nH]ncc2-c2ccc(OC)c(OC)c2)c(O)c1 | 1.0 | -0.5 | -1.0 | 8.4 | 29.2* | 4.9
